Screening data (PubChem BioAssay)
A selection: hits, their analogues and other compounds. The true share with any hit is near 0.4%.
EPAC2 antagonist = blocks human EPAC2 exchange factor | AID 720708 | hit rate 0.18% among 360,000 | Q8WZA2 | EPAC2 GEF exchange of Rap1B-BODIPY-GDP, fluorescence | Potency, µM (highest dose often 114 µM), for the others: at the top dose activity, negative = inhibition, most hits filed as inhibitors; note: % is set by controls: 0 for no effect and ±100 for the full control effect; nearly all actives have a fitted effect of over 45% in size
Target sequence (Q8WZA2 whole entry, looked up): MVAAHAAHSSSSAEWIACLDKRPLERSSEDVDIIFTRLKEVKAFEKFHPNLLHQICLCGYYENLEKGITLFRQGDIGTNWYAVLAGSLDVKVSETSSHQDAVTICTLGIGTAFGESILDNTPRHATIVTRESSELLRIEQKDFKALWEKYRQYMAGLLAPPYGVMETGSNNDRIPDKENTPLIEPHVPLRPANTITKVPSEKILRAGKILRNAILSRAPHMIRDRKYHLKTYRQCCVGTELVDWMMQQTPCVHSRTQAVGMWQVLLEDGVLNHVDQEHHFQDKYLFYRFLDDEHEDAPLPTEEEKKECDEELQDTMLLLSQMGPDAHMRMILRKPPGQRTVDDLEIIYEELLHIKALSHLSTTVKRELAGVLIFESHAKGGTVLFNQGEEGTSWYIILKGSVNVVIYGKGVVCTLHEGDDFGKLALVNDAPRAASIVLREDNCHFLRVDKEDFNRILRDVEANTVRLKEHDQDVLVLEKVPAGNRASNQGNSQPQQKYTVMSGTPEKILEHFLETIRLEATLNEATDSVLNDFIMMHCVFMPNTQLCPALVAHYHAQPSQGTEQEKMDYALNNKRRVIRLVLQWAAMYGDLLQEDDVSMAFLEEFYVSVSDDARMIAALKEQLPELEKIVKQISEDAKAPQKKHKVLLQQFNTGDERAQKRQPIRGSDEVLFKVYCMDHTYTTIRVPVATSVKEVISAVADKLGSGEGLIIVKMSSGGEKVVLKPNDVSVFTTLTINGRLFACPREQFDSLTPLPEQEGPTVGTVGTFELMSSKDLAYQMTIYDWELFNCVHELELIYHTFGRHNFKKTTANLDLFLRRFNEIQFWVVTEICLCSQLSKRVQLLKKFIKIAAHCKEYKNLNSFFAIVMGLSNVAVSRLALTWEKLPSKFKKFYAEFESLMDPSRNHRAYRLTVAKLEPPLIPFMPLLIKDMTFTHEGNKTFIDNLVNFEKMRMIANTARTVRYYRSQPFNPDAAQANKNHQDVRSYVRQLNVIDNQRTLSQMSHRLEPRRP
ERG-DNA inh = blocks human ERG Ets domain binding to DNA | Potency, µM (titrated, usually from 76.9 µM), for inactives: at the top dose FP activity, negative = inhibition, most hits filed as inhibitors | AID 624246 | fluorescence polarization, His-ERG Ets domain / labelled DNA | P11308 | hit rate 0.028% among 370,000; active = well fitted inhibition curve with a large enough effect in the polarisation, with a control signal flat; inconclusive = small, poorly fitted or top-dose-only effect, or effect the other way, or a change in a side signal; inactive = no such curve, though single readings can be large or run the other way; the % refers to the polarisation;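 note: polarization taken with two DNA probes labelled with fluorescein and Texas red; % of control where 0% means no effect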
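His-tagged ERG Ets domain (1 uM in the protein solution; 300mM KCl, 50mM Tris-HCl, 1mM EDTA, 1mM DTT, pH 7.5) received compound, then a probe mix of 5 nM fluorescein-DNA and 100nM Texas-615-DNA. Fluorescence polarization was read for both dyes.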
EPAC2 ag = EPAC2 (human) agonism; EPAC2 activation, biochemical qHTS; response scale: 100% = 6.5 mM cAMP response; Potency, µM (top dose mostly 154 µM), for inactives: at the highest dose activation, most hits filed as activators; Q8WZA2; hit rate 0.079% among 360,000; note: nearly all actives have a fitted effect of over 50% in size
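Compounds were added across a concentration range to EPAC2 (100 nM), RAP1B-BODIPY-GDP (250 nM) and GDP (50 uM). After 5 min at room temperature, fluorescence was recorded at 5-min intervals for 30 min.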
EPAC1 antagonist = blocks human EPAC1 exchange factor | O95398 | EPAC1 GEF assay, Rap1b-BODIPY-GDP exchange fluorescence | Potency, µM (series often up to 115 µM), without a hit: at the top dose activity change, negative = inhibition, most hits filed as inhibitors | hit rate 0.14% among 360,000 | AID 720709;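 note: plate controls were vehicle for no effect and positive control for full effect; nearly all actives have a fitted effect of over 50% in size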
EPAC1 ag = agonists of human EPAC1; O95398; EPAC1 agonist qHTS, biochemical assay; response scale: 100% = response to 6.5 mM cAMP; Potency, µM (doses to about 154 µM), without a hit: at the top dose activation, most hits filed as activators; hit rate 0.073% among 360,000; AID 720707; note: nearly all actives have a fitted effect of over 60% in size
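EPAC1 100 nM, Rap1B–BODIPY-GDP 250 nM, unlabeled GDP 50 uM; compound titration; 5 min RT; kinetic read ex480/em540 at 5-min intervals ×30 min; data normalized to 6.5 mM cAMP agonist control.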
RGS4 inhibitor = blocks human RGS4-accelerated GTP hydrolysis; P49798; Transcreener GDP fluorescence polarization, RGS4-accelerated GTP hydrolysis; hit rate 0.039% among 390,000; Potency, µM (top dose mostly 114 µM), inactives show at the highest dose activity change, negative = inhibition, hits mostly inhibitors; AID 504845; note: % is set by controls: 0 for no effect and ±100 for the full control effect; nearly all actives have a fitted effect of over 75% in size
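MLSMR compounds (23 nl, pin-transferred) preincubated 10 min at room temperature with a 500nM (2x) first reagent, then RGS4 at 900nM (2x) plus Transcreener GDP mix added; fluorescence polarization (620/688 nm) read before and after 90 min at 30 °C.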
* hit, by the source's call; ! = repeats disagree; [ ] = dose if it differs, or a comment. Unless noted, calls come from the whole dose curve; as a rule, active = well fitted curve in the direction sought with a large enough effect; inconclusive = small, poorly fitted or top-dose-only effect, or another doubt; inactive = no such curve, though single readings can be large; an effect the other way counts as inactive or inconclusive. Potency is the fitted concentration of half-maximal effect.

For NC(CO)C(=O)NNCc1ccc(O)c(O)c1O (stereo not given) the results were EPAC2 antagonist 8.4%, ERG-DNA inh inconclusive, EPAC2 ag 9.5%, EPAC1 antagonist 11.0%, EPAC1 ag -25.1% and RGS4 inhibitor 9.47µM*.
`Cc1c(Cl)cccc1NC(=O)c1ccc2c(c1)CCN2S(=O)(=O)c1ccccc1` gave ERG-DNA inh 0.7% and RGS4 inhibitor 2.1%.
COc1cc(/C=C2/SC(=O)NC2=O)ccc1OC(=O)c1ccco1 was read as EPAC2 antagonist -1.8%, ERG-DNA inh inconclusive, EPAC2 ag -4.6%, EPAC1 antagonist -20.9%, EPAC1 ag -9.5% and RGS4 inhibitor -5.3%.
O=C(NCc1cccc(F)c1)c1cccc2c1C(=O)c1ccc(N3CCOCC3)cc1S2(=O)=O was read as EPAC2 antagonist -0.8%, ERG-DNA inh -3.9%, EPAC2 ag 89.1µM*, EPAC1 antagonist -12.0%, EPAC1 ag 6.7% and RGS4 inhibitor 0.8%.
For Cc1cc(C)c(S(=O)(=O)/N=C2\C=C(Nc3ccc(C(=O)O)cc3)C(=O)c3ccccc32)c(C)c1 the results were EPAC2 antagonist 28.1%, ERG-DNA inh 67.3%, EPAC2 ag 4.1%, EPAC1 antagonist -4.9%, EPAC1 ag 100µM* and RGS4 inhibitor -19.9%.
COc1ccc(-c2[nH]c(-c3ccc(SC)cc3)nc2SCC(=O)Nc2nccs2)cc1 was read as EPAC2 antagonist 0.0%, ERG-DNA inh -0.2%, EPAC2 ag -1.3%, EPAC1 antagonist 70.8µM*, EPAC1 ag 3.2% and RGS4 inhibitor -23.3%.
O=C(Nc1cccs1)Nc1ccccc1Cl was read as EPAC2 antagonist 22.4µM*, ERG-DNA inh 1.0%, EPAC2 ag 6.3%, EPAC1 antagonist -21.5%, EPAC1 ag -3.7% and RGS4 inhibitor -11.3%.
CCCCCCCCN1[C@@H](CC(=O)OC)c2cc(F)ccc2S1(=O)=O was read as EPAC2 antagonist inconclusive, ERG-DNA inh 0.6%, EPAC2 ag -2.6%, EPAC1 antagonist -26.3%, EPAC1 ag -27.4% and RGS4 inhibitor -16.4%.
CCCc1[nH]c2ccc(C#N)cc2c1CCC was read as EPAC2 antagonist 28.2µM*, ERG-DNA inh 1.9%, EPAC2 ag -1.3%, EPAC1 antagonist -27.0%, EPAC1 ag -23.2% and RGS4 inhibitor -8.3%.
Screening CNC(=O)CSc1nnc(NC(=O)Nc2ccccc2)s1 returned ERG-DNA inh 7.5% and RGS4 inhibitor inconclusive.
For Cc1cccc(NC(=O)N2CCC(N3CCN(Cc4ccccc4)C(=O)C3=O)CC2)c1C the results were ERG-DNA inh 2.6% and RGS4 inhibitor 17.0%.
CCN1CCc2c(sc(NC(=O)c3ccc(S(=O)(=O)N4CCCCCC4)cc3)c2C(=O)NC)C1 was read as EPAC2 antagonist 161.1%, ERG-DNA inh 2.4%, EPAC2 ag -125.1%, EPAC1 antagonist -25.5%, EPAC1 ag 112µM* and RGS4 inhibitor inconclusive.
For COCCn1c(-c2ccc(Br)cc2)csc1=Nc1cccnc1 the results were EPAC2 antagonist 44.7µM*, ERG-DNA inh 5.1%, EPAC2 ag -3.5%, EPAC1 antagonist -1.0%, EPAC1 ag 10.2% and RGS4 inhibitor 3.4%.
`Cc1noc(NS(=O)(=O)c2ccc(NC(=O)c3ccc(Br)cc3)cc2)c1C` gave ERG-DNA inh 2.0% and RGS4 inhibitor -22.6%.
`COc1[nH]c(/N=C/c2ccco2)c(C#N)c1C#N` gave RGS4 inhibitor 1.1%.
For CN1C(=O)c2ccccc2Sc2ccc(NC(=O)N3CCN(c4ccc(F)cc4)CC3)cc21 the results were ERG-DNA inh -5.7% and RGS4 inhibitor 20.1%.
`COc1cc(/C=C/[N+](=O)[O-])ccc1OCc1cccc(C(=O)O)c1` gave EPAC2 antagonist 22.4µM*, ERG-DNA inh -5.5%, EPAC2 ag 17.8%, EPAC1 antagonist inconclusive, EPAC1 ag 8.3% and RGS4 inhibitor inconclusive.
Screening CCc1ccc(OCCNC(=O)c2ccccc2SCc2ccc(F)cc2)cc1 returned EPAC2 antagonist 7.2%, ERG-DNA inh 4.9%, EPAC2 ag -2.1%, EPAC1 antagonist -19.2%, EPAC1 ag -8.9% and RGS4 inhibitor inconclusive.
For CCOc1ccc(NC(=O)CC2C(=O)N(c3ccc(F)cc3)C(=O)N2Cc2ccc(OC)c(OC)c2)cc1 (stereo not given) the results were ERG-DNA inh -2.9% and RGS4 inhibitor -4.8%.
For Oc1ccc(C2C=C(c3ccc(F)cc3)Nc3ncnn32)cc1 (stereo not given) the results were EPAC2 antagonist 0.3%, ERG-DNA inh -1.5%, EPAC2 ag 5.1%, EPAC1 antagonist -8.1%, EPAC1 ag 15.5% and RGS4 inhibitor -58.4%[56.9 µM].
COCCCNC(=O)/C=C/c1cccc(Cl)c1 was read as EPAC2 antagonist 6.4%, ERG-DNA inh -5.7%, EPAC2 ag -1.3%, EPAC1 antagonist -0.1%, EPAC1 ag 1.8% and RGS4 inhibitor -13.6%.
Screening Cc1onc(-c2ccccc2Cl)c1C(=O)NCC(=O)O returned EPAC2 antagonist -1.9%, ERG-DNA inh 0.2%, EPAC2 ag 0.3%, EPAC1 antagonist -1.5%, EPAC1 ag 3.5% and RGS4 inhibitor 7.0%[56.9 µM].
For CN1N/C(=C\c2ccccc2)N=C2C(=O)N(C)C(=O)N=C21 the results were RGS4 inhibitor -32.9%.
Screening N#C/C(=C/C1=C(N2CCOCC2)C(=C/c2cccc([N+](=O)[O-])c2)/CC1)C(=O)Nc1ccccc1F returned EPAC2 antagonist 79.4µM*, ERG-DNA inh 11.9%, EPAC2 ag -6.6%, EPAC1 antagonist 0.6%, EPAC1 ag -1.9% and RGS4 inhibitor -8.5%.
O=c1oc(-c2ccccc2)c(-c2ccccc2)c2ccccc12 was read as EPAC2 antagonist 44.7µM*, ERG-DNA inh 0.8%, EPAC2 ag 4.5%, EPAC1 antagonist -18.9%, EPAC1 ag 4.1% and RGS4 inhibitor 11.0%.
`CCOc1cc(/C=C2/SC(=S)NC2=O)ccc1OC(=O)c1ccco1` gave EPAC2 antagonist 35.5µM*, ERG-DNA inh 37.9%, EPAC2 ag 3.0%, EPAC1 antagonist 35.5µM*, EPAC1 ag 3.1% and RGS4 inhibitor -40.6%.
`Cn1nc(-c2ccc(F)cc2)nc2c(=O)n(C)c(=O)nc1-2` gave RGS4 inhibitor -32.9%.
For CC(C)CSc1ccccc1NC(=O)c1sc2nc(-c3ccncc3)ccc2c1N the results were ERG-DNA inh -2.8% and RGS4 inhibitor 2.8%.
For NC1(C(=O)O)CCc2cc(P(=O)(O)O)ccc21 (stereo not given) the results were RGS4 inhibitor 37.7µM*.
